The source of these data is PubChem BioAssay (NCI).

SMILES strings stand for the structures. About 83,000 compounds went through this panel and 20% of them were active in at least one assay; those are over-represented in the sample as a whole.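 Each cell line was grown in a 96-well plate and treated with one concentration of compound for 48 hours. Values below 10 were considered active.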 A number with no mark means an inactive call. Activity calls are given as the source filed them.

Some test systems named below: NCI-H23 lung; NCI-H226 lung; NCI-H322M lung; HOP-62 NSCLC; NCI-H460 lung; HOP-92 NSCLC; NCI-H522 lung; A549/ATCC NSCLC; 786-0 renal; COLO 205 colon; DU-145 prostate; K-562 leukemia; MALME-3M melanoma; MDA-MB-231 breast; RXF 393 renal; SF-268 CNS; SF-295 CNS; SF-539 CNS; UACC-257 melanoma; M14 melanoma.
What all share (assay): NCI-60 one-dose screen, 48 h (100 = growth as untreated, 0 = no growth, -100 = all killed)
Common to all, as to details: 10 µM unless noted

As for `COc1cc(OC)cc(C2C(C#N)=C(N)Oc3c2ccc2ccc(O)cc32)c1` (stereo not given), the growth in the assay on NCI-H23 lung was 14.9%; with NCI-H226 lung, 38.2%; in the assay on NCI-H322M lung, 30.9%; in the assay with HOP-62 NSCLC, 23.3%; in the assay with NCI-H460 lung it was 3.85% (active); in the assay with HOP-92 NSCLC it was 13.4%. Further, the growth with NCI-H522 lung was 1.5% (active); in the assay on A549/ATCC NSCLC, 6.38% (active); in the assay on 786-0 renal, 12.7%; in the assay on COLO 205 colon, -42% (active); in the assay on DU-145 prostate, 10.9%; in the assay with K-562 leukemia it was 6.22% (active). Further, the growth in the assay on MALME-3M melanoma was 39.3%; in the assay with MDA-MB-231 breast it was 10.9%; in the assay with RXF 393 renal, 24.1%; in the assay with SF-268 CNS, 15.9%; in the assay on SF-295 CNS it was 22.9%; in the assay on SF-539 CNS, -9% (active). Besides, the growth was 69.4% in the assay with UACC-257 melanoma and 5.6% (active) with M14 melanoma.

As to `COc1cc(-c2cc(-c3ccc(Nc4ncnc5cc(Cl)ccc45)cc3)nc(N3CCN(C)CC3)n2)cc(OC)c1OC`, the growth in the assay with NCI-H23 lung was 108%; with NCI-H226 lung it was 50.5%; with NCI-H322M lung, 104%; in the assay on HOP-62 NSCLC, 94.4%; in the assay with NCI-H460 lung, 100%; in the assay with HOP-92 NSCLC it was 77.7%. For the same compound, the growth in the assay on NCI-H522 lung is 85.8%; in the assay with A549/ATCC NSCLC, 89.2%; in the assay with 786-0 renal, 45.2%; in the assay on COLO 205 colon it was 90.6%; in the assay on DU-145 prostate, 98.9%; in the assay on K-562 leukemia it was 56%. Further, the growth is 71% in the assay with MALME-3M melanoma; 51.7% in the assay with MDA-MB-231 breast; -1.57% (active) with RXF 393 renal; 76.9% in the assay with SF-268 CNS; 111% with SF-295 CNS; 32.9% in the assay with SF-539 CNS. The growth was 117% in the assay on UACC-257 melanoma and 80.8% with M14 melanoma.

As for `S=c1[nH]c2cc(Cl)ccc2o1`, the growth is 104% in the assay with NCI-H23 lung; 104% in the assay with NCI-H226 lung; 107% in the assay on NCI-H322M lung; 102% in the assay with HOP-62 NSCLC; 100% with NCI-H460 lung; 82.6% in the assay on HOP-92 NSCLC. Besides, the growth with NCI-H522 lung was 102%; in the assay on A549/ATCC NSCLC it was 118%; in the assay with 786-0 renal it was 92.7%; in the assay on COLO 205 colon, 110%; with DU-145 prostate it was 102%; with K-562 leukemia it was 90.7%. Moreover, the growth in the assay with MALME-3M melanoma was 102%; in the assay with MDA-MB-231 breast it was 89%; in the assay on RXF 393 renal it was 104%; with SF-268 CNS, 105%; with SF-295 CNS it was 99.2%; in the assay with SF-539 CNS, 106%. The values for the growth with UACC-257 melanoma and in the assay with M14 melanoma were 113% and 94.3%, respectively.

In the case of `O=C(CSc1nc2ccc([N+](=O)[O-])cc2[nH]1)Nc1cccc([N+](=O)[O-])c1`, the growth in the assay on NCI-H23 lung was 24.8%; in the assay on NCI-H226 lung, 36.5%; with NCI-H322M lung, 83.5%; in the assay with HOP-62 NSCLC, 95.6%; with NCI-H460 lung, 47.5%; with HOP-92 NSCLC, -14.2% (active). In addition, the growth in the assay with NCI-H522 lung was 19.8%; in the assay on A549/ATCC NSCLC, 58%; in the assay on 786-0 renal, 61.6%; with COLO 205 colon, 52.5%; in the assay with DU-145 prostate, 67%; in the assay on K-562 leukemia, 36.5%. For the same compound, the growth in the assay on MALME-3M melanoma was 30.5%; in the assay with MDA-MB-231 breast, 73.7%; in the assay on RXF 393 renal, 60.5%; in the assay on SF-268 CNS it was 64.6%; in the assay on SF-295 CNS, 43.8%; with SF-539 CNS it was 66.6%. Besides, the figures for the growth in the assay with UACC-257 melanoma and in the assay on M14 melanoma were 42.7% and 57.1%, respectively.

For `CC(=O)c1c(Nc2ccc(F)c(F)c2F)[nH]c2c(F)cc(F)cc2c1=O`, the growth with NCI-H23 lung is -3.83% (active); in the assay on NCI-H226 lung, -15.6% (active); in the assay on NCI-H322M lung, 4.47% (active); in the assay on HOP-62 NSCLC, -21.5% (active); in the assay with NCI-H460 lung it was 2.98% (active); with HOP-92 NSCLC it was -18.8% (active). Also, the growth in the assay on NCI-H522 lung is -11.1% (active); in the assay on A549/ATCC NSCLC, 4.48% (active); in the assay on 786-0 renal, 12.1%; in the assay with COLO 205 colon, -65% (active); in the assay with DU-145 prostate, 18.1%; in the assay with K-562 leukemia, 7.47% (active). Also, the growth with MALME-3M melanoma was -22.6% (active); in the assay with MDA-MB-231 breast it was -1.7% (active); in the assay on RXF 393 renal, -4.56% (active); in the assay on SF-268 CNS, 17.9%; in the assay on SF-295 CNS it was -35.3% (active); with SF-539 CNS, 1.53% (active). Also, the growth in the assay with UACC-257 melanoma is -18.4% (active); in the assay on M14 melanoma it was 2.68% (active).

Regarding `Cc1nc2ccccc2c(/C=C/c2ccc(C(F)(F)F)cc2)c1C(=O)/C=C/c1ccccc1`, the growth in the assay with NCI-H23 lung was -12.9% (active); with NCI-H226 lung, -0.692% (active); with NCI-H322M lung, 20.5%; in the assay on HOP-62 NSCLC it was -34.8% (active); in the assay with NCI-H460 lung, -74.9% (active); in the assay with HOP-92 NSCLC, 16.5%. For the same compound, the growth with NCI-H522 lung is -61.9% (active); in the assay on A549/ATCC NSCLC it was 6.27% (active); in the assay with 786-0 renal, -14.1% (active); with COLO 205 colon it was -54.6% (active); in the assay with DU-145 prostate, -43.6% (active); with K-562 leukemia, 4.16% (active). In addition, the growth in the assay with MALME-3M melanoma is -65.2% (active); in the assay with MDA-MB-231 breast, -39.9% (active); with RXF 393 renal, -82.9% (active); in the assay on SF-268 CNS it was 33.4%; in the assay with SF-295 CNS it was -45.3% (active); in the assay with SF-539 CNS it was -83.6% (active). Moreover, the values for the growth with UACC-257 melanoma and in the assay with M14 melanoma were -25.5% (active) and -25.9% (active), respectively.

`CCCCN1C(=O)/C(=c2\sc3n(c2=O)NC2C(N=3)N(CC)C(=O)N2CC)c2ccccc21` (stereo not given): the growth in the assay with NCI-H23 lung is 46.9%; with NCI-H226 lung, 70.4%; with NCI-H322M lung, 69.9%; in the assay with HOP-62 NSCLC it was 71.7%; in the assay on NCI-H460 lung it was 35.3%; in the assay with HOP-92 NSCLC, 60%. Moreover, the growth in the assay on NCI-H522 lung was 21.4%; in the assay with A549/ATCC NSCLC, 36.6%; with 786-0 renal it was 53.6%; with COLO 205 colon, 24.9%; with DU-145 prostate, 20.6%; in the assay with K-562 leukemia, 14.6%. Also, the growth in the assay with MALME-3M melanoma is 57.6%; in the assay with MDA-MB-231 breast, 34.6%; in the assay on RXF 393 renal it was -0.314% (active); in the assay on SF-268 CNS, 48.6%; in the assay on SF-295 CNS, 69.7%; in the assay on SF-539 CNS, 13.5%. The growth was 31% with UACC-257 melanoma and 25.3% with M14 melanoma.

Turning to `COc1cc(C(=O)c2c(N)ncn2-c2ccccc2)cc(OC)c1OC`, the growth was 101% in the assay with NCI-H23 lung; 84% in the assay with NCI-H226 lung; 104% with NCI-H322M lung; 77.1% in the assay with HOP-62 NSCLC; 106% in the assay with NCI-H460 lung; 96.2% in the assay with HOP-92 NSCLC. The growth is 50.5% with NCI-H522 lung; 106% in the assay on A549/ATCC NSCLC; 88.7% in the assay with 786-0 renal; 97.4% in the assay on COLO 205 colon; 100% in the assay on DU-145 prostate; 76.4% with K-562 leukemia. Also, the growth with MALME-3M melanoma was 106%; with MDA-MB-231 breast it was 103%; with RXF 393 renal, 86.8%; in the assay with SF-268 CNS it was 101%; with SF-295 CNS, 91%; in the assay with SF-539 CNS it was 87%. Besides, the growth in the assay with UACC-257 melanoma is 109%; with M14 melanoma it was 96.1%.
